SMILES strings stand for the structures. Calls of active or inactive are those of the source. How the source made its calls: active means hit-call score of the fitted dose curve at least 0.9, where 1 is the maximum; inconclusive means response in the unintended direction; inactive means score below 0.9.

Chain of Estrogen receptor (Homo sapiens) (P03372 whole entry, looked up): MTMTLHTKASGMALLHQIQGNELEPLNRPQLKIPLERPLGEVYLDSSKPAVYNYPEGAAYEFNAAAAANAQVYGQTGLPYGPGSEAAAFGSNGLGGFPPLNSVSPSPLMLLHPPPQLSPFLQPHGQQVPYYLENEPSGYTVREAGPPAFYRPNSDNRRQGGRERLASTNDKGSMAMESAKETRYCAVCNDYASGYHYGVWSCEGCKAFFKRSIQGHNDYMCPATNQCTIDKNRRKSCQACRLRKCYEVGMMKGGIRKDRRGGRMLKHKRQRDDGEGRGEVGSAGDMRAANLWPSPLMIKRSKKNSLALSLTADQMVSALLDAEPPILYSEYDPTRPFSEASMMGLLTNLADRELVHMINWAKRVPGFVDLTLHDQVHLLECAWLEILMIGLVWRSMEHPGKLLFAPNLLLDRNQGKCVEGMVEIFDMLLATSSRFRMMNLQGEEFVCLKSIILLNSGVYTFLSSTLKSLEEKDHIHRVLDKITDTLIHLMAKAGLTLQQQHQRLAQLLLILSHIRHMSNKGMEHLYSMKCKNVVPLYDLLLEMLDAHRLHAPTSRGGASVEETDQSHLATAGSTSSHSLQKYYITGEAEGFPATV

The target of this test is Estrogen receptor (Homo sapiens) (UniProt P03372). As to the kind of experiment: OT_ERa_GFPERaERE_0120: Odyssey Thera (OT) 2-hour HeLa Transcription Induction Assay for Estrogen Receptor (AID 2283382). A digest of the protocol:
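Measures ESR1 pathway reporter gain-of-signal in HeLa cells after a 2-hour treatment, detected as fluorescent protein induction by microscopy, DMSO as baseline.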
With `N#Cc1c(Cl)cccc1Cl`, the molecule was called inactive.

For `Cn1c(-c2ccccc2)cc(-c2ccccc2)[n+]1C`, the molecule was called inactive.

`CC(C)NC(=O)N1CC(=O)N(c2cc(Cl)cc(Cl)c2)C1=O`: the result was inactive.

Take `CCSC(=O)N1CCCCCC1`: the outcome was inactive.

Take `C=CCOC(=O)C(C)(C)OC(=O)c1cc(-n2c(=O)cc(C(F)(F)F)n(C)c2=O)ccc1Cl`: the outcome was inactive.

Consider `Nc1cnn(-c2ccccc2)c(=O)c1Cl`, for which the molecule was called inactive.

Turning to `CC(C)Nc1nc(Cl)nc(NC(C)C)n1`, the molecule was called inactive.

Consider `CC(C)=CC1C(C(=O)OCc2coc(Cc3ccccc3)c2)C1(C)C` (stereo unspecified), for which the molecule was called inactive.

Turning to `CCN(CC)c1nc(C)cc(OP(=S)(OC)OC)n1`, the outcome was inactive.

`CCNC(=O)NC(=O)C(C#N)=NOC`: the molecule was called inactive.

Take `CCOc1nc(C(Cl)(Cl)Cl)ns1`: the molecule was classed as inactive.

As for `CO/N=C(/C1=NOCCO1)c1ccccc1Oc1ncnc(Oc2ccccc2Cl)c1F`, the molecule was classed as inactive.

Turning to `CC(C)N1C(=O)c2ccccc2NS1(=O)=O`, the molecule was called inactive.

As to `CCNP(=S)(OC)O/C(C)=C/C(=O)OC(C)C` (stereo unspecified), the call was inactive.

Regarding `Cc1cc(C)nc(Nc2ccccc2)n1`, the molecule was classed as inactive.

In the case of `Cc1ccc(N=CN(C)C=Nc2ccc(C)cc2C)c(C)c1`, the molecule was classed as inactive.

For `CC1(C)CON(Cc2ccccc2Cl)C1=O`, the molecule was classed as inactive.

`CCOP(=S)(OCC)Oc1nc(Cl)n(C(C)C)n1`: the molecule was classed as inactive.

For `CC(C)Oc1cccc(NC(=O)c2ccccc2C(F)(F)F)c1`, the molecule was called inactive.

Turning to `O=C(Nc1ccccc1-c1ccc(Cl)cc1)c1cccnc1Cl`, the call was inactive.

As to `C=C(C)CN(CC)c1c([N+](=O)[O-])cc(C(F)(F)F)cc1[N+](=O)[O-]`, the AC50 – broadly, the midpoint of the concentration-response curve, whichever way the signal moves – is 12.1 µM (active).

`O=P(O)(O)CCCl`: the molecule was classed as inactive.

As to `CC1(C)C(C=C(Cl)Cl)C1C(=O)OC(C#N)c1cccc(Oc2ccccc2)c1` (stereo unspecified), the molecule was classed as inactive.

Regarding `CCCCC(C#N)(Cn1cncn1)c1ccc(Cl)cc1` (stereo unspecified), the result was inactive.

For `COC(=O)NS(=O)(=O)c1ccc(N)cc1`, the molecule was classed as inactive.

Take `N#Cc1c[nH]cc1-c1cccc2c1OC(F)(F)O2`: the result was inactive.

For `CN=C=S`, the molecule was called inactive.

For the molecule `CNC(=O)N(C)c1nnc(C(C)(C)C)s1`, the outcome was inactive.

Turning to `COCC(C)N(C(=O)CCl)c1c(C)csc1C` (stereo unspecified), the result was inactive.

For the molecule `O=C1C2CC=CCC2C(=O)N1SC(Cl)(Cl)Cl` (stereo unspecified), the call was inactive.

`CC(C)C1(C)N=C(c2ncccc2C(=O)O)NC1=O` (stereo unspecified): the outcome was inactive.

With `CC(C)(C)C(=O)C(Oc1ccc(Cl)cc1)n1cncn1` (stereo unspecified), the outcome was inactive.

As to `COP(=O)(OC)O/C(C)=C/C(=O)N(C)C`, the molecule was called inactive.

As to `N#CN=C1SCCN1Cc1ccc(Cl)nc1`, the outcome was inactive.

Consider `CN/C(=N\[N+](=O)[O-])NCc1cnc(Cl)s1`, for which the outcome was inactive.

On to `Clc1nc(Cl)nc(Nc2ccccc2Cl)n1`, for which the outcome was inactive.

These data come from PubChem BioAssay (EPA / NIEHS).
